Measurements: article PMC7862700, “An all-to-all approach to the identification of sequence-specific readers for epigenetic DNA modifications on cytosine”

How the values were obtained:
Assay in all cases: DAPPL (digital affinity profiling via proximity ligation, sequencing); 10 mM Tris-HCl pH 7.5, 50 mM NaCl, 1 mM DTT, 4% glycerol, room temperature, 30 min; GST-TFs on glutathione beads, 16-mer random dsDNA library, 0.1% formaldehyde crosslink after washing; high values mean tight binding
FLI1 = molecular target: T1, FLI1 (Homo sapiens, UniProt Q01543 1-452); conditions: protein: recombinant; tags: N-terminal GST; dsDNA, one strand shown
T1 sequence: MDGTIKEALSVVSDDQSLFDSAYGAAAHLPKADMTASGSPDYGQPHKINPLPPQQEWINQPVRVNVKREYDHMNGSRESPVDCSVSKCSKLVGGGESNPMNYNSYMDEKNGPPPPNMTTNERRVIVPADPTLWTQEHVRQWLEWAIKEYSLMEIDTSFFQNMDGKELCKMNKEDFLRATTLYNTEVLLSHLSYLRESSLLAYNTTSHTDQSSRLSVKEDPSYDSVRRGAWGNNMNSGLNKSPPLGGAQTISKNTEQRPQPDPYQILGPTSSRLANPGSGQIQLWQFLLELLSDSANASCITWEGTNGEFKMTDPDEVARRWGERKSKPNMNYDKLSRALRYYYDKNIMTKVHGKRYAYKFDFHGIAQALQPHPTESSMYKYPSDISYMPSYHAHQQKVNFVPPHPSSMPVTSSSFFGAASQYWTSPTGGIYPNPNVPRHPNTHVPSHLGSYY
Outline: (§1)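 The binding signal reported is, for every hexamer, its read frequency for a factor over its read frequency for the tag-only sample. Reads came from pools of yeast-expressed, GST-fused human transcription factors on glutathione beads, barcoded with DNA and mixed with that sample, which were incubated with 200 nmole of a random double-stranded 16-mer DNA library in Tris/NaCl/DTT/glycerol buffer at room temperature for 30 min. After washing, the pools were crosslinked with 0.1% formaldehyde, proximity-ligated with BsaI/T4 ligase for 1 h at 37 °C, PCR-amplified and sequenced on an Illumina NextSeq500.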

ELK1 = molecular target: T2, ELK1 (Homo sapiens, UniProt P19419 1-428); conditions: protein: recombinant; tags: N-terminal GST; dsDNA, one strand shown
T2 sequence: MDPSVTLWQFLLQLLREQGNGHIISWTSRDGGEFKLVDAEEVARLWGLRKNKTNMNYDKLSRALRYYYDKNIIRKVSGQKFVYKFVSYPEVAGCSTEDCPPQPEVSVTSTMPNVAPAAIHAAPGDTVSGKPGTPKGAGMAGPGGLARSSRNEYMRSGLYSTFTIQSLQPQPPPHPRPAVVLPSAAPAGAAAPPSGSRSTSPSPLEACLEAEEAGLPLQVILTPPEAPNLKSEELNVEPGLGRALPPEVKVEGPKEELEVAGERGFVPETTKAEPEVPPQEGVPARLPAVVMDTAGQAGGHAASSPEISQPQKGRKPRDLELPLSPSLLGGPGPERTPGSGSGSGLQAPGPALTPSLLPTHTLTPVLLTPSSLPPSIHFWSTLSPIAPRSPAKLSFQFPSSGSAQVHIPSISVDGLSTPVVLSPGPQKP
Outline: as §1

GABPA = molecular target: T3, GABPA (Homo sapiens, UniProt Q06546 1-454); conditions: protein: recombinant; tags: N-terminal GST; dsDNA, one strand shown
T3 sequence: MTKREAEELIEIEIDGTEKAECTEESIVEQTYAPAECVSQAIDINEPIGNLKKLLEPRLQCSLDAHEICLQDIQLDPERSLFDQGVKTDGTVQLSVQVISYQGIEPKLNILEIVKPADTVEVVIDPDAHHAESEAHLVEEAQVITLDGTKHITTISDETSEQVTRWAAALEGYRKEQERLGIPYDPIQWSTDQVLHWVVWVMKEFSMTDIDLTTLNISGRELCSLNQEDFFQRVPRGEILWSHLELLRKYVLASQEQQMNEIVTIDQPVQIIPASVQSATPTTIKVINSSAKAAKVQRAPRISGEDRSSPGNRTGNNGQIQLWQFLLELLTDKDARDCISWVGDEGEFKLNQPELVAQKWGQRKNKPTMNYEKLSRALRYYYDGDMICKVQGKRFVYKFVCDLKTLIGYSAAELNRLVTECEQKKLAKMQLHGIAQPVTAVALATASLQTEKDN
Outline: as §1

ERG = molecular target: T4, ERG (Homo sapiens, UniProt P11308 1-479); conditions: protein: recombinant; tags: N-terminal GST; dsDNA, one strand shown
T4 sequence: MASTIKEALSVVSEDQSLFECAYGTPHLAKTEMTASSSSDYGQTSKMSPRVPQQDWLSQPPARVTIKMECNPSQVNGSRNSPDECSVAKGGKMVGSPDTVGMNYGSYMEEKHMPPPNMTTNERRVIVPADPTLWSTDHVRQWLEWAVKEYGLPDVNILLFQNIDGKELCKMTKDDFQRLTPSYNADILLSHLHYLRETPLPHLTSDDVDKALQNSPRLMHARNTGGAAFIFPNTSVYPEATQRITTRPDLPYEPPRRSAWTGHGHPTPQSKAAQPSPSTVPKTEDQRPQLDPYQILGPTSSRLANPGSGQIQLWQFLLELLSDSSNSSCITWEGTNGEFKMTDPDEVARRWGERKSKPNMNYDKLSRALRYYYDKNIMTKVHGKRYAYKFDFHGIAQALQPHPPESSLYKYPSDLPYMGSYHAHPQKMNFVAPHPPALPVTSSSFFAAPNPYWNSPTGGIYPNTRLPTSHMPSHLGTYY
Outline: as §1

ELF1 = ELF1 (Homo sapiens, UniProt P32519 1-619); conditions: protein: recombinant; tags: N-terminal GST; dsDNA, one strand shown
Chain of ELF1 (P32519 whole entry): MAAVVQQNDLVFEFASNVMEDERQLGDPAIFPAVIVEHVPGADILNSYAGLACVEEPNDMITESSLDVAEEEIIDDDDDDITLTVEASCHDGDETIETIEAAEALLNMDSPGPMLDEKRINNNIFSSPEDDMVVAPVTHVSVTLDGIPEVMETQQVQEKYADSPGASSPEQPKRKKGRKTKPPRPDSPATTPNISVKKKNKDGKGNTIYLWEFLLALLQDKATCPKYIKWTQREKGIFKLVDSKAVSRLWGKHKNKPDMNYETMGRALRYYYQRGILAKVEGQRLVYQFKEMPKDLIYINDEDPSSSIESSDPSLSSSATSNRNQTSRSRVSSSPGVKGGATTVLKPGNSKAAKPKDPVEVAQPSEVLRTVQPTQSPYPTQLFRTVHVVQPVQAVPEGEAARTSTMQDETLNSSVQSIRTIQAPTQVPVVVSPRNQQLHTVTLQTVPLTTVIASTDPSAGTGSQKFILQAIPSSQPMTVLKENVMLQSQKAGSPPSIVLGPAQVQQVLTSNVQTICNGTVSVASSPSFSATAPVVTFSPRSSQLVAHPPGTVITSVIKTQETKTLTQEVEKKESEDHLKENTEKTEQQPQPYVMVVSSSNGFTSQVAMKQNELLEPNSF
Outline: as §1

EHF = molecular target: T5, EHF (Homo sapiens, UniProt Q9NZC4 1-300); conditions: protein: recombinant; tags: N-terminal GST; dsDNA, one strand shown
T5 sequence: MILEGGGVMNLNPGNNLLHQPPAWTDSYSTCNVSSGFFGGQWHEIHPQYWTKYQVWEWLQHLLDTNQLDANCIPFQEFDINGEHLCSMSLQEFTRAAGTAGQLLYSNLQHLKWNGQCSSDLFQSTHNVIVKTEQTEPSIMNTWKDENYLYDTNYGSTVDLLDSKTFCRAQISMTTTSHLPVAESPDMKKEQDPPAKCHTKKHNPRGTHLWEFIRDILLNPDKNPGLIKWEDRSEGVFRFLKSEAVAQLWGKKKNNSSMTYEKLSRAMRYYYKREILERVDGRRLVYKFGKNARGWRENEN
Outline: as §1

SPI1 = SPI1 (Homo sapiens, UniProt P17947 1-270); conditions: protein: recombinant; tags: N-terminal GST; dsDNA, one strand shown
Outline: as §1

SPIB = SPIB (Homo sapiens, UniProt Q01892 1-262); conditions: protein: recombinant; tags: N-terminal GST; dsDNA, one strand shown
Chain of SPIB (Q01892 whole entry): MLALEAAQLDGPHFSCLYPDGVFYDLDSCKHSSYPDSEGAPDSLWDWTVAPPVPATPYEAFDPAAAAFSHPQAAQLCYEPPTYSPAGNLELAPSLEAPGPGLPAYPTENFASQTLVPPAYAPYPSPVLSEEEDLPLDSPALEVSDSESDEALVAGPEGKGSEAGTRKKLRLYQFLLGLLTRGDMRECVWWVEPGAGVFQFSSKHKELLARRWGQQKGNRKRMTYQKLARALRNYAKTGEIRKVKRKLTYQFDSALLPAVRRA
Outline: as §1

ELK3 = molecular target: T6, ELK3 (Homo sapiens, UniProt P41970 1-407); conditions: protein: recombinant; tags: N-terminal GST; dsDNA, one strand shown
T6 sequence: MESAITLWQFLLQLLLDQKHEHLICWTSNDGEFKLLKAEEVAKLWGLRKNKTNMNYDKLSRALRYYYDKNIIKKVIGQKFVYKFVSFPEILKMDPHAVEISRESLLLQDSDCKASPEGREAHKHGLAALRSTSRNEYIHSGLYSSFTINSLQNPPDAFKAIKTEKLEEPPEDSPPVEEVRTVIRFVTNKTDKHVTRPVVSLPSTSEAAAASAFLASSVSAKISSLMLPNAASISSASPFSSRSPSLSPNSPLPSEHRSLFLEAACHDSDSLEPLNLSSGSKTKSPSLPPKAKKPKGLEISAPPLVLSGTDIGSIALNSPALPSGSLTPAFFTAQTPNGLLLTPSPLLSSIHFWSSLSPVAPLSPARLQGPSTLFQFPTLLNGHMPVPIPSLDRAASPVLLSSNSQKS
Outline: as §1

FEV = molecular target: T7, FEV (Homo sapiens, UniProt Q99581 1-238); conditions: protein: recombinant; tags: N-terminal GST; dsDNA, one strand shown
T7 sequence: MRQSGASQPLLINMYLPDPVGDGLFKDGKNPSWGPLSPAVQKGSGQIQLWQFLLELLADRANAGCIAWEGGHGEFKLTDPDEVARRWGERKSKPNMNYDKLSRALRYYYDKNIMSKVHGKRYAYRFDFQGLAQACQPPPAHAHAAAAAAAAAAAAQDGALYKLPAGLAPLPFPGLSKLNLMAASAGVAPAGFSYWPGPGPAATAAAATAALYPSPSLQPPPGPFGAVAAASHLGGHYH
Outline: as §1

ETV5 = ETV5 (Homo sapiens, UniProt P41161 1-510); conditions: protein: recombinant; tags: N-terminal GST; dsDNA, one strand shown
Chain of ETV5 (P41161 whole entry): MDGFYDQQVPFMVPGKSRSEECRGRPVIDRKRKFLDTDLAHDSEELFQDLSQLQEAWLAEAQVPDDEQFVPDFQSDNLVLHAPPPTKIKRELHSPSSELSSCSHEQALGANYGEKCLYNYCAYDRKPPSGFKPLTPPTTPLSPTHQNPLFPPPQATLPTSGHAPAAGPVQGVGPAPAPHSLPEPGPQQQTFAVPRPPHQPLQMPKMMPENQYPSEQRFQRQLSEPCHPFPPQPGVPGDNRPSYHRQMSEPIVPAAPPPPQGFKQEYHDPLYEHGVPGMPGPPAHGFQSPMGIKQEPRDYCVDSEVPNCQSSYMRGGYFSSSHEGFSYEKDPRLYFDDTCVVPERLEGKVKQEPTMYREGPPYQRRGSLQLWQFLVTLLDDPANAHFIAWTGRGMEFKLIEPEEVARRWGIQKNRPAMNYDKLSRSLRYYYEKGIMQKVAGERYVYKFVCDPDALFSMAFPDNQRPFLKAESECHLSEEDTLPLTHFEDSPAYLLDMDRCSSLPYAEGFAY
Outline: as §1

HSF1 = HSF1 (Homo sapiens, UniProt Q00613 1-529); conditions: protein: recombinant; tags: N-terminal GST; chain copies: 3; dsDNA, one strand shown
Chain of HSF1 (Q00613 whole entry): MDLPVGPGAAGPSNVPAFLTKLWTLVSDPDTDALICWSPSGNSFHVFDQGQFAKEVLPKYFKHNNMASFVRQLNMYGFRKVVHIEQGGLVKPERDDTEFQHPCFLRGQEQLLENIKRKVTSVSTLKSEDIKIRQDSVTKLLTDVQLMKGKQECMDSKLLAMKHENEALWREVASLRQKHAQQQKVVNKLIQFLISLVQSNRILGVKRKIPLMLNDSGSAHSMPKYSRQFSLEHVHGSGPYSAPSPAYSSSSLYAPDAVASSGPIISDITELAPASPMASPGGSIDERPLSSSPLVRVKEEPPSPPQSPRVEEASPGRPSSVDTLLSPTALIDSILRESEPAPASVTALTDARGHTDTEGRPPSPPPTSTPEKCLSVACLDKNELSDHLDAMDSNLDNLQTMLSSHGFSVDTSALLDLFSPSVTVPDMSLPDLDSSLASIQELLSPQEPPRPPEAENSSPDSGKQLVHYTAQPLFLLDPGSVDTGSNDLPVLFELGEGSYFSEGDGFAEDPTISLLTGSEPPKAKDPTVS
Outline: as §1

SPIC = molecular target: T8, SPIC (Homo sapiens, UniProt Q8N5J4 1-248); conditions: protein: recombinant; tags: N-terminal GST; dsDNA, one strand shown
T8 sequence: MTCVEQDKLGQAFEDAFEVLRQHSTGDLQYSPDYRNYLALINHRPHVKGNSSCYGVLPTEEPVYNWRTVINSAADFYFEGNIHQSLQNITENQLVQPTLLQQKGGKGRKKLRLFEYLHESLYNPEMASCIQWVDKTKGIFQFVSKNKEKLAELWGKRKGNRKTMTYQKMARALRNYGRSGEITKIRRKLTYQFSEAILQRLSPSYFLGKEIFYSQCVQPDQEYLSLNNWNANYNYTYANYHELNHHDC
Outline: as §1

ELF4 = ELF4 (Homo sapiens, UniProt Q99607 1-663); conditions: protein: recombinant; tags: N-terminal GST; dsDNA, one strand shown
Chain of ELF4 (Q99607 whole entry): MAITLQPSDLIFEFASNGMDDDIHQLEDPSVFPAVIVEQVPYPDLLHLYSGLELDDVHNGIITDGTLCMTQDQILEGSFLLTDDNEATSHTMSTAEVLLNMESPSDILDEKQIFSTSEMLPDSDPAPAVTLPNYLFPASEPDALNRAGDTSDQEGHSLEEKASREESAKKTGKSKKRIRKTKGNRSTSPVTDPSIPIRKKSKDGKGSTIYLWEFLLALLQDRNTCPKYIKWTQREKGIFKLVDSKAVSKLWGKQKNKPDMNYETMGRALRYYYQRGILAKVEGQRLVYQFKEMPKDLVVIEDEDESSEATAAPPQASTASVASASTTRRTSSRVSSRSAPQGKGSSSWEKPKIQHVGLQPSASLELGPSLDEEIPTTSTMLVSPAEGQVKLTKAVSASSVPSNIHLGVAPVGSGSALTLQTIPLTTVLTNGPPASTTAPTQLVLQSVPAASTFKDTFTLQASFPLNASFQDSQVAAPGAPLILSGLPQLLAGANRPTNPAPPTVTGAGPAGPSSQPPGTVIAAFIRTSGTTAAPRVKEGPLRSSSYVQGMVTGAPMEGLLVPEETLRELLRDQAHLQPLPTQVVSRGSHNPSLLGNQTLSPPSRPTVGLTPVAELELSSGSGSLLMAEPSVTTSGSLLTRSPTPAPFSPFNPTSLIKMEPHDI
Outline: as §1

ELK4 = molecular target: T9, ELK4 (Homo sapiens, UniProt P28324-2 1-405); conditions: protein: recombinant; tags: N-terminal GST; dsDNA, one strand shown
T9 sequence: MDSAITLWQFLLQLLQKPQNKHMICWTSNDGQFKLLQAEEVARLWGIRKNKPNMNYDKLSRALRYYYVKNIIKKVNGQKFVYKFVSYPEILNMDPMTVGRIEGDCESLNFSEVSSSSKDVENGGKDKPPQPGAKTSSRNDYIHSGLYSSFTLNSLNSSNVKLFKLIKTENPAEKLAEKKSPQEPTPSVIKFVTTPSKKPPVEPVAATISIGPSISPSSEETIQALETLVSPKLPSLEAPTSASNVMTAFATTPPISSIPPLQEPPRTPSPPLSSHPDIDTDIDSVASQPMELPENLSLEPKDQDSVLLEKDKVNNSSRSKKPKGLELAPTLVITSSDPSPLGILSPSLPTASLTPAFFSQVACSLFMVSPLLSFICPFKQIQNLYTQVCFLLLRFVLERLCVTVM
Outline: as §1

ETV2 = molecular target: T10, ETV2 (Homo sapiens, UniProt O00321 1-342); conditions: protein: recombinant; tags: N-terminal GST; dsDNA, one strand shown
T10 sequence: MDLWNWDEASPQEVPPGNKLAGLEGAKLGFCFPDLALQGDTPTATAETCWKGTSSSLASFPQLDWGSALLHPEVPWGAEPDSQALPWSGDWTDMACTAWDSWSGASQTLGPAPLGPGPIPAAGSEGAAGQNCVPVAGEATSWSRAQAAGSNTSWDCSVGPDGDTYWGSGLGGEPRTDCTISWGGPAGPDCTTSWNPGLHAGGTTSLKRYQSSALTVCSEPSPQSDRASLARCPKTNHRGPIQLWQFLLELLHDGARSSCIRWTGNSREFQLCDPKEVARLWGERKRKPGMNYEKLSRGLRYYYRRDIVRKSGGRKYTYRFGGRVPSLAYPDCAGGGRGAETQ
Outline: as §1

ELF3 = molecular target: T11, ELF3 (Homo sapiens, UniProt P78545 1-371); conditions: protein: recombinant; tags: N-terminal GST; dsDNA, one strand shown
T11 sequence: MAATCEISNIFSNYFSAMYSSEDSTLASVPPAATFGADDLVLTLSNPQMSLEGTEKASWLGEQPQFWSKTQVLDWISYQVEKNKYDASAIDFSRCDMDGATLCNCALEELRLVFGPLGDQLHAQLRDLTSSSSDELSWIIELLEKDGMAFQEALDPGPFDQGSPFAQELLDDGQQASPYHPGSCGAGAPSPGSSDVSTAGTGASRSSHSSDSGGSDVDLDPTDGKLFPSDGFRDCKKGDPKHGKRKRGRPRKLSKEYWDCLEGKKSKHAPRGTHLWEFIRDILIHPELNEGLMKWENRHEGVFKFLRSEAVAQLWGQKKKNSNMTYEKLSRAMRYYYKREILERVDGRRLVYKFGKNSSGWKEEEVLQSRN
Outline: as §1

CRX = CRX (Homo sapiens, UniProt O43186 1-299); conditions: protein: recombinant; tags: N-terminal GST; dsDNA, one strand shown
Chain of CRX (O43186 whole entry): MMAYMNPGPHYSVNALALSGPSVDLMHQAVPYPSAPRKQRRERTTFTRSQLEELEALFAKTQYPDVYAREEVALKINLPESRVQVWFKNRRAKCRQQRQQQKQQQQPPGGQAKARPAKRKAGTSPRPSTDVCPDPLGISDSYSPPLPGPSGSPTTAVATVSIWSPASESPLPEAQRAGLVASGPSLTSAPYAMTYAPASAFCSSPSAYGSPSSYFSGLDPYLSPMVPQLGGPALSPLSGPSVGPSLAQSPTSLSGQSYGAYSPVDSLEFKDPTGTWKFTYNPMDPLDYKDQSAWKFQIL
Outline: as §1

ETV1 = ETV1 (Homo sapiens, UniProt P50549 1-477); conditions: protein: recombinant; tags: N-terminal GST; dsDNA, one strand shown
Chain of ETV1 (P50549 whole entry): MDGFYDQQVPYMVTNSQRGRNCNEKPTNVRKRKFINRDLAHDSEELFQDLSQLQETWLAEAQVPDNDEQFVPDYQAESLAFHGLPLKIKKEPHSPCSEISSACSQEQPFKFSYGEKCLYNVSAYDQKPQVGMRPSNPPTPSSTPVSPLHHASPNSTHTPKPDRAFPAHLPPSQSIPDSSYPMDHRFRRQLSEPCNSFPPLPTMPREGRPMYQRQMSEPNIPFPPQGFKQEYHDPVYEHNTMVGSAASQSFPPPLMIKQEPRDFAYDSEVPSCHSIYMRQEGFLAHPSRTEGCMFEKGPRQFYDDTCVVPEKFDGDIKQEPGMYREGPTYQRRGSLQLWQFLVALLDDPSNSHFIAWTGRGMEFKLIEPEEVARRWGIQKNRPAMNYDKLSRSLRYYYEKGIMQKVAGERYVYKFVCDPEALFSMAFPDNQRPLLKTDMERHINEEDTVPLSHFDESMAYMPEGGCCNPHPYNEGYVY
Outline: as §1

Sequence: TTCGAC
- binding signal (FLI1): 1.52 fold enrichment (6-mer frequency, TF over GST control)
- binding signal (ELK1): 1.51 fold enrichment (6-mer frequency, TF over GST control)
- binding signal (GABPA): 1.49 fold enrichment (6-mer frequency, TF over GST control)
- binding signal (ERG): 1.43 fold enrichment (6-mer frequency, TF over GST control)
- binding signal (ELF1): 1.49 fold enrichment (6-mer frequency, TF over GST control)
- binding signal (EHF): 1.41 fold enrichment (6-mer frequency, TF over GST control)
- binding signal (SPI1): 1.3 fold enrichment (6-mer frequency, TF over GST control)
- binding signal (SPIB): 1.45 fold enrichment (6-mer frequency, TF over GST control)
- binding signal (ELK3): 1.39 fold enrichment (6-mer frequency, TF over GST control)
- binding signal (FEV): 1.5 fold enrichment (6-mer frequency, TF over GST control)
- binding signal (ETV5): 1.46 fold enrichment (6-mer frequency, TF over GST control)
- binding signal (HSF1): 1.75 fold enrichment (6-mer frequency, TF over GST control)
- binding signal (SPIC): 1.35 fold enrichment (6-mer frequency, TF over GST control)
- binding signal (ELF4): 1.63 fold enrichment (6-mer frequency, TF over GST control)
- binding signal (ELK4): 1.43 fold enrichment (6-mer frequency, TF over GST control)
- binding signal (ETV2): 1.35 fold enrichment (6-mer frequency, TF over GST control)
- binding signal (ELF3): 1.46 fold enrichment (6-mer frequency, TF over GST control)
- binding signal (CRX): 1.44 fold enrichment (6-mer frequency, TF over GST control)
- binding signal (ETV1): 1.44 fold enrichment (6-mer frequency, TF over GST control)
